Assay outcomes (PubChem)
Shiga inhibitor – Shiga toxin inhibition; Vero cells, Shiga toxin protein synthesis inhibition reporter; inhibition, % at 38.7 µM; 9.2% of 290,000 active; in the data active = inhibition mostly above about 28%, no sharp cut-off; inactive = mostly below about 43%
NS1 inh – blocks influenza NS1 protein function; AID 2326; Potency, µM (doses to about 46.1 µM); 0.4% of 270,000 active; calls by dose curve; note: actives are rising curves; nearly all actives have a fitted effect of over 50% in size
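A cell-based growth assay was used: compounds that relieve NS1-induced slow growth of budding yeast raise OD600. Assay medium was yeast nitrogen base with ammonium sulphate and -URA supplement, pH 6.0, with 2% galactose.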
AmpC inh no detg – blocks E. coli AmpC beta-lactamase in detergent-free assay | Potency, µM (highest dose often 57.1 µM), actives largely listed as inhibitors | 0.52% of 330,000 active | AID 485341 | P00811 | AmpC nitrocefin hydrolysis, absorbance 480 nm, 0.0001% Triton; note: nearly all actives have a fitted effect of over 20% in size
Target sequence (P00811 whole entry, looked up): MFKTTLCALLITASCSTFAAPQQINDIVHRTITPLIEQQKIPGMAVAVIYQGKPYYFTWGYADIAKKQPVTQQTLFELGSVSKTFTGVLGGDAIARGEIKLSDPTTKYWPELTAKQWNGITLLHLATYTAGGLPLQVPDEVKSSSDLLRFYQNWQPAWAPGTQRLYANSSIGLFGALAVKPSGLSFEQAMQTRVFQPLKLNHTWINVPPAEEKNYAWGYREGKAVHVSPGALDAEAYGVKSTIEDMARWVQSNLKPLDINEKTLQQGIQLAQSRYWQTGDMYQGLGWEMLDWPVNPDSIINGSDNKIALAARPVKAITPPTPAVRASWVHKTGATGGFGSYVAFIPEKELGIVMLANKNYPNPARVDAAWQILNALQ
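AmpC (5.3 nM in the dispensed reagent) in 20 mM phosphate pH 7.0 with 0.01% (detergent screen) or 0.0001% Triton X-100 was preincubated with compounds for 15 min at room temperature. Nitrocefin was then added from an 800 uM solution, and hydrolysis was followed at 480 nm.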
Cycloheximide cs – affects cycloheximide protein synthesis inhibition readout, counter-screen. cell reporter, cycloheximide protein synthesis inhibition counterscreen. 12% of 300,000 active. max response, %; in the data active = max response mostly above about 13%, no sharp cut-off; inactive = mostly below about 14%; note: read at 38.3 µM for the half of the compounds with a filed dose
AmpC inh detg – blocks E. coli AmpC beta-lactamase in detergent assay; P00811; AmpC hydrolysis of nitrocefin, absorbance 480 nm, 0.01% Triton; Potency, µM (doses to about 114 µM), usual class: inhibitors; 0.041% of 370,000 active; AID 485294; note: nearly all actives have a fitted effect of over 25% in size
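20 mM phosphate pH 7.0 + 0.01% (detergent screen) or 0.0001% Triton X-100; 5.3 nM AmpC reagent; cpd preinc 15 min RT; nitrocefin (800 uM stock) to start; A480 q20 s × 4 min; Activity was normalised to no-enzyme and no-compound control wells.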
Each line names hits and unclear results; the compound was inactive in the other large screens. Shown is part of a subset that was picked to be rich in hits. Unless noted, calls come from the whole dose curve; as a rule, active = well fitted curve in the direction sought with a large enough effect; inconclusive = small, poorly fitted or top-dose-only effect, or another doubt; inactive = no such curve, though single readings can be large; an effect the other way counts as inactive or inconclusive.

COc1cc(/C=C/c2ccc3cccc(O)c3n2)ccc1O	Shiga inhibitor 67.5, Cycloheximide cs 54.9
Cc1ccc(C)c(NC(=O)CSc2nc(=O)n(CCN(C)C)c3c2CCC3)c1	none (no result: Shiga inhibitor, NS1 inh, AmpC inh no detg, Cycloheximide cs)
O=C(CSc1nnc2ccccn12)NCc1cccs1	Shiga inhibitor 52, Cycloheximide cs 21
CCc1cc(C(=O)N2CCN(c3ccccc3)CC2)no1	none (no result: Shiga inhibitor, NS1 inh, AmpC inh no detg, Cycloheximide cs)
CCOC(=O)C1CCCN(c2nc3ccccc3nc2C(C#N)C(=O)OC(C)COC)C1 (stereo not drawn)	none
Cc1ccc(NC(=O)c2cc(-c3cccs3)on2)cc1C	Shiga inhibitor 169.6, Cycloheximide cs 56.9 (no result: NS1 inh)
CC(C)c1ccc(/C=C/C2=NNC(=O)CC2)cc1	Shiga inhibitor 84.8, Cycloheximide cs 32.5 (no result: NS1 inh)
Cc1c(Cl)cccc1NC(=O)c1ccco1	AmpC inh detg inconclusive (no result: Shiga inhibitor)
COCC1CCN(C(=O)CCc2nnc(CCCCc3ccccc3)o2)CC1	none
Cc1ccc(S(=O)(=O)c2nc(Nc3ccccc3)sc2Cl)cc1	none
Cc1ccc(NC(=O)Nc2ccon2)cc1	Shiga inhibitor 66, Cycloheximide cs 40
CCN(CC)c1ccc(/C=N/NC(=O)c2ccc(O)cc2)cc1	Shiga inhibitor 116, Cycloheximide cs 49 (no result: NS1 inh, AmpC inh no detg, AmpC inh detg)
Cc1cc(C)nc(NS(=O)(=O)c2ccc(N/C=C/C(=O)c3ccc(Cl)cc3)cc2)n1	Cycloheximide cs 11
O=c1/c(=C/c2ccc([N+](=O)[O-])cc2)sc2n1CCCN=2	Shiga inhibitor 46, Cycloheximide cs 35
Cc1ccc(C(=O)N/N=C\C=C\c2ccc(Br)cc2)cn1	none (no result: NS1 inh)
Cc1nc(NC(=S)NC(=O)COc2ccccc2Cl)ccc1Br	none
O=c1c(Br)c(N2CCCC2)cnn1-c1ccccc1	Shiga inhibitor 81, Cycloheximide cs 47
O=C(O)CCn1c2ccccc2c2nc3ccccc3nc21	Shiga inhibitor 58, Cycloheximide cs 19
CC(=O)N1N=C(c2ccccc2)CC1c1cccs1 (stereo not drawn)	none
CN(C)C(/C=C/Nc1ccc(F)cc1F)=C(C#N)C#N	AmpC inh detg inconclusive
O=C(NCc1ccc(Cl)cc1)c1ccc(OCC2CCCO2)cc1 (stereo not drawn)	none
O=C(Cn1cnc2sc(-c3ccccc3)cc2c1=O)N1CCOCC1	none
Cc1coc2cc3oc(=O)c4c(c3cc12)CCC4	none
O=C(O)c1cccc(N/N=C/c2sc(N3CCOCC3)nc2-c2ccccc2)c1	Shiga inhibitor 176.2, NS1 inh inconclusive, Cycloheximide cs 127.7, AmpC inh detg inconclusive
O=S(=O)(NCc1nc2cccnc2n1Cc1ccc(F)cc1)c1ccc(Cl)s1	none (no result: Shiga inhibitor, NS1 inh, AmpC inh no detg, Cycloheximide cs)
CC(C)OCCCNC(=O)c1ccc(Br)cc1	Cycloheximide cs 44
CCOc1ccc(NC(=O)Cn2c(=O)cc(C)c3c(C)nn(-c4cccc(Cl)c4C)c32)cc1	none (no result: Shiga inhibitor, NS1 inh, AmpC inh no detg, Cycloheximide cs)
CCC(CC)C(=O)Nc1ccc2nc(SCC(=O)N3CCOCC3)sc2c1	none (no result: Shiga inhibitor, NS1 inh, AmpC inh no detg, Cycloheximide cs)
O=C(NNS(=O)(=O)c1ccc(Cl)cc1)c1cc(-c2ccccc2)nc2ccccc12	AmpC inh no detg 28.2µM
O=S(=O)(c1ccc(N2CCCC2)cc1)C(F)(F)F	Shiga inhibitor 72, Cycloheximide cs 28
COc1cccc(OCc2cc(C(=O)N3CCCC3c3ccccn3)no2)c1 (stereo not drawn)	Shiga inhibitor 62, Cycloheximide cs 70
O=C(CSc1nnc(-c2ccccc2Cl)o1)Nc1ccccn1	Shiga inhibitor 73, Cycloheximide cs 48
CC(C)[C@H](NS(=O)(=O)c1ccccc1)C(=O)Nc1nccs1	none (no result: Shiga inhibitor, NS1 inh, Cycloheximide cs, AmpC inh detg)
COc1ccc(N(C(=O)COc2ccccc2OC)S(=O)(=O)c2ccc(Cl)cc2)cc1	none (no result: Shiga inhibitor, NS1 inh, AmpC inh no detg, Cycloheximide cs)
CCOc1ccccc1Nc1nc(-c2ccc(C)cc2)c(CC(=O)O)s1	none (no result: Shiga inhibitor, NS1 inh, AmpC inh no detg, Cycloheximide cs)
Cc1cc(C)c(NN=c2c(=O)c3ccccc3c2=O)c(C)c1	Cycloheximide cs 30
COc1ccc(C2N(Cc3ccccc3)CC(=O)N2/N=C(\C)c2ccccc2)cc1 (stereo not drawn)	Shiga inhibitor 71, Cycloheximide cs 24
Cn1cc(S(=O)(=O)CC(=O)N2CCc3ccccc32)c2ccccc21	none
C=C(C)C1(O)OC(=O)C=C1OC (stereo not drawn)	Cycloheximide cs 8.5
Cc1ccc(C(=O)Nc2ccc(C(=O)OCc3cc(=O)n4c5c(sc4n3)CCCC5)cc2)cc1	none (no result: Shiga inhibitor, NS1 inh, AmpC inh no detg, Cycloheximide cs)
CCOC(=O)C1(Cc2ccc(OC)cc2)CCN(C(=O)CCN2CCCC2=O)CC1	Cycloheximide cs 16.9
Nc1nnc(SCc2ccc([N+](=O)[O-])cc2)s1	Cycloheximide cs 8.0, AmpC inh detg inconclusive
CCCN1CCC(=O)N(C(CSc2ccc(Br)cc2)c2ccccc2)CC1 (stereo not drawn)	Shiga inhibitor 77, Cycloheximide cs 50 (no result: NS1 inh, AmpC inh no detg, AmpC inh detg)
Cn1cccc1C(=O)C(=O)Nc1ccccc1	Shiga inhibitor 91, Cycloheximide cs 43, AmpC inh detg inconclusive
CSc1ccccc1OCc1cc(C(=O)N(C)CCn2nc(C)cc2C)no1	Shiga inhibitor 30, Cycloheximide cs 31
O=C(O)CCc1ccc(-c2ccc(Br)cc2)o1	Shiga inhibitor 38.9
COc1ccc(C2=C/C(=C\c3ccccc3OC(C)=O)C(=O)O2)cc1	Shiga inhibitor 103, Cycloheximide cs 22
CCc1ccc(Nc2n[n+](-c3ccccc3)c(-c3ccc(N(CC)CC)cc3)s2)cc1	Shiga inhibitor 51.5, Cycloheximide cs 34.5
Cc1n[nH]c(C)c1N=Nc1ccc(Br)cc1	Cycloheximide cs 27
CS(=O)(=O)N1CCCC(C(=O)Nc2ccccc2)C1 (stereo not drawn)	none (no result: Shiga inhibitor)
CS(=O)(=O)N1N=C(c2ccco2)CC1c1cccc([N+](=O)[O-])c1 (stereo not drawn)	none
O=C(NC1CCCCC1)C(=S)NCc1ccccc1	Shiga inhibitor 82.7, Cycloheximide cs 20.9
COCCCNC(=O)c1ccc(Cn2c(=O)c3ccccc3n(CC(=O)NCCc3ccc(OC)c(OC)c3)c2=O)cc1	none (no result: NS1 inh)
C=CCNC(=O)Nc1ccc2oc(C)nc2c1	none
COC(=O)[C@@H](C)NC(=O)c1ccc2oc(CCc3ccccc3)nc2c1	Shiga inhibitor 31, Cycloheximide cs 51, AmpC inh detg inconclusive
O=C(Nc1ccc2c(c1)OCO2)c1cncc(Br)c1	Shiga inhibitor 66, Cycloheximide cs 32
CC(C)c1ccc(NC(=O)CN2C(=O)NC(C)(C3CC3)C2=O)cc1 (stereo not drawn)	none (no result: Shiga inhibitor, NS1 inh, Cycloheximide cs)
O=C(O)c1ccccc1SCC(=O)N1CCc2ccccc21	none (no result: NS1 inh)
COc1ccccc1OCc1cc(-c2ccccc2)no1	Shiga inhibitor 89, Cycloheximide cs 68 (no result: NS1 inh)
NC(N)=NC(N)=Nc1ccc(S(=O)(=O)O)cc1	none (no result: Shiga inhibitor, AmpC inh no detg, Cycloheximide cs, AmpC inh detg)
Cc1cc(NC(=O)CCc2ccccc2)c([N+](=O)[O-])cc1C	Cycloheximide cs 35.8
CCOC(=O)C(C)Sc1ncc(OC)c(=O)[nH]1 (stereo not drawn)	AmpC inh no detg 0.16µM
CCC1=C(OC(=O)N(CC)CC)N2C(=O)OC(=NCC3CC3)[C@]2(C)[C@H]2C1=CC[C@H]1C(=O)N(CC)C(=O)[C@H]12	none
O=C(NC1CCCCC1)C1CCN(C(=O)NCc2ccccc2)CC1	none
